Records with an inconclusive call do not appear. Calls of active or inactive are those of the source. The call rests on the fitted dose curve; in most records, active means well fitted cell-killing curve with a large enough effect; inconclusive means small, poorly fitted or top-dose-only effect, or effect the other way; inactive means flat fitted curve, though single readings scatter.

This assay in a line: MultiTox-Fluor Cytotoxicity Assay - LYMP1-002 - Live Cells (AID 955). The settings on record: LYMP1-002 lymphoblastoid live-cell protease fluorescence viability; series mostly up to 46.1 µM. An excerpt: NIH Chemical Genomics Center [NCGC]
NIH Molecular Libraries Screening Centers Network [MLSCN]
National Institutes of Environmental Health Sciences [NIEHS]
National Toxicology Program [NTP]
We have developed a 1536-well cell-based assay for quantitative high throughput screening (qHTS) against a number of cell lines to determine in vitro cytotoxicity of small molecules. This particular assay uses a human lymphoblastoid cell line (LYMP1-002) purchased from Coriell Institute.
NCGC Assay Protocol Summary:
The MultiTox-Fluor Cytotoxicity Assay (Promega) is a homogeneous method to simultaneously measure the relative number of live and dead cells in culture by detecting changes in cell membrane integrity. There are two fluorogenic peptide substrates in the assay reagent. Viable cells are determined when the cell-permeant substrate (GF-AFC) enters the cell and is cleaved by protease from live cells resulting in liberated fluorophore. This live-cell protease activity restricted to viable cells is proportional to cell number. The dead cells are determined by using fluorogenic cell-impermeant peptide substrate (bis-AAF-R110) which cleaved by dead cell proteases leaking from damaged cell membrane.
Using the MultiTox-Fluor Cytotoxicity Assay, the relative number of live cells was measured in the lymphoblastoid cell line with complete culture medium following compound treatment for 16 hours. The assay was performed in opaque black Kalypsys 1536-well plates. In the screen, tetraoctylammonium bromide was used as positive control. Library compounds were measured for their ability to cause acute toxicity in the cell line, as reflected by a decrease in live cell protease activity, in a concentration-dependent manner. […] AC50 values were determined from concentration-response data modeled with the standard Hill equation.
qHTS protocol for MultiTox-Fluor Cytotoxicity assay
[Step] [Parameter] [Value] [Description]
1. Reagent; 5 uL; 2500 lymphoblastoid cells/well
2. Time; 5 hr; 37 C incubation
4. Controls; 23 nL; Tetraoctylammonium bromide 6.4pM to 92 uM
5. Time; 16 hr; 37 C incubation
6. Reagent; 5 uL; MuliTox-Fluor Assay reagent
7. Time; 60 min; Room Temperature
8. Detection; live-cell fluorescence (Ex/Em=405/510); EnVision plate reader
Keywords: cell viability, cytotoxicity, lymphoblastoid cell line, fluorescence, NTPHTS, NTPHTS_NCGC, NIEHS, EPA, DSSTox, MLSMR, MLSCN, NIH Roadmap, qHTS, NCGC
Turning to `CNC(=O)c1ccccc1`, the molecule was classed as inactive.

Take `CC(C)CCOC(=O)/C=C/c1ccccc1`: the molecule was called inactive.

With `Cc1c(N)cccc1[N+](=O)[O-]`, the molecule was classed as inactive.

On to `CCCCCCC=O`, for which the result was inactive.

Consider `Cc1ccccc1C(=O)O`, for which the call was inactive.

Consider `CC(=O)CCc1ccccc1`, for which the molecule was classed as inactive.

For `N#CCc1ccccc1[N+](=O)[O-]`, the result was inactive.

In the case of `O=C(Cl)c1cccc([N+](=O)[O-])c1`, the result was inactive.

In the case of `O=[N+]([O-])c1cccc(C(F)(F)F)c1`, the molecule was called inactive.

For `CN(C)CCCNCCCN`, the result was inactive.

As to `Cc1c(N)cccc1N`, the outcome was inactive.

Regarding `OC(CCl)CCl`, the molecule was classed as inactive.

Consider `O=C1C=CCCC1`, for which the result was inactive.

Take `CCCCOCCOCCOCCCC`: the outcome was inactive.

In the case of `Cc1ccc(C)c(N)c1`, the call was inactive.

On to `Cc1ccc(C)cc1`, for which the outcome was inactive.

Consider `CSc1ccc(C=O)cc1`, for which the call was inactive.

Turning to `CCOc1cc(OCC)c(C(C)=O)cc1OCC`, the result was inactive.

On to `Cc1cc(C)c(N)cc1C`, for which the call was inactive.

As for `ON=C1CCCCC1`, the call was inactive.

Consider `Cc1ccc2oc(=O)ccc2c1`, for which the molecule was called inactive.

`CC(=O)Nc1ccc(C)cc1`: the molecule was called inactive.

Regarding `O=C(O)CCSSCCC(=O)O`, the result was inactive.

For `O=C(O)CNC(=O)c1ccc([N+](=O)[O-])cc1`, the molecule was called inactive.

Turning to `Nc1cccc(N)c1`, the result was inactive.

Consider `O=Cc1c(Cl)cccc1Cl`, for which the outcome was inactive.

Consider `O=[N+]([O-])c1ccc2nc[nH]c2c1`, for which the molecule was called inactive.

On to `O=C(O)/C=C/C(=O)O`, for which the molecule was classed as inactive.

As for `CCOc1ccc(NC(C)=O)cc1N`, the molecule was classed as inactive.

Consider `COc1ccc(N=[N+]([O-])c2ccc(OC)cc2)cc1`, for which the molecule was classed as inactive.

For `ICCc1ccccc1`, the molecule was called inactive.

For `CC(O)COC(C)(C)C` (stereo not given), the molecule was called inactive.

For `CCCCC(C=O)CC` (stereo not given), the outcome was inactive.

Take `Nc1nc2ccccc2[nH]1`: the molecule was classed as inactive.

As to `CC(=O)c1nccs1`, the result was inactive.

Consider `C/C=C(/C)C#N`, for which the call was inactive.

In the case of `CC(C)(O)C(=O)O`, the result was inactive.

As to `C=C(C)C(=O)OCC(C)O` (stereo not given), the result was inactive.

Regarding `Cc1cccc2ccccc12`, the outcome was inactive.

With `C1CCCC1`, the molecule was called inactive.

Values taken from PubChem BioAssay (NCATS).
